The values below come from PMC7862700, “An all-to-all approach to the identification of sequence-specific readers for epigenetic DNA modifications on cytosine”.

Experiment in all cases: DAPPL (digital affinity profiling via proximity ligation, sequencing); 10 mM Tris-HCl pH 7.5, 50 mM NaCl, 1 mM DTT, 4% glycerol, room temperature, 30 min; GST-TFs on glutathione beads, 16-mer random dsDNA library, 0.1% formaldehyde crosslink after washing; high values mean tight binding
Holding throughout (settings): protein: recombinant; tags: N-terminal GST; dsDNA, one strand shown

The target in test [1] is T1, ELK1 (Homo sapiens, UniProt P19419 1-428).
T1 sequence: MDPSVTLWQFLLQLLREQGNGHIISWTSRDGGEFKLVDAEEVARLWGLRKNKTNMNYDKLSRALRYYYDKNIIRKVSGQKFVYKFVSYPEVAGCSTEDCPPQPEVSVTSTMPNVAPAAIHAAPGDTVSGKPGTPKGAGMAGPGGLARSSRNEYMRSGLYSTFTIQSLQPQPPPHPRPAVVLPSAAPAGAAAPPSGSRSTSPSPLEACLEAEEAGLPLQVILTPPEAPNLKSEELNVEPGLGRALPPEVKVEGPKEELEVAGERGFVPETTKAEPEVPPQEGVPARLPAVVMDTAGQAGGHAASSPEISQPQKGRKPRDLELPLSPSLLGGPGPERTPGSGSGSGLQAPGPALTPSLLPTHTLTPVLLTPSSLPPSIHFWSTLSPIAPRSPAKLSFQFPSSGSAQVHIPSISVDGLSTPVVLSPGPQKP
In a few lines:
(§1)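 Beads coated with glutathione captured GST-fused human transcription factors that had been expressed in yeast, and the factors were then given DNA barcodes and pooled with a tag-only sample. The pools were incubated with 200 nmole of a random double-stranded 16-mer DNA library in Tris/NaCl/DTT/glycerol buffer for 30 min at room temperature, washed, crosslinked with 0.1% formaldehyde and proximity-ligated with BsaI/T4 ligase at 37 °C for 1 h. PCR amplification and Illumina NextSeq500 sequencing came last. Binding signal is each hexamer's read frequency for a factor divided by its frequency for the tag-only sample.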

Test [2] concerns the target T2, GABPA (Homo sapiens, UniProt Q06546 1-454).
T2 sequence: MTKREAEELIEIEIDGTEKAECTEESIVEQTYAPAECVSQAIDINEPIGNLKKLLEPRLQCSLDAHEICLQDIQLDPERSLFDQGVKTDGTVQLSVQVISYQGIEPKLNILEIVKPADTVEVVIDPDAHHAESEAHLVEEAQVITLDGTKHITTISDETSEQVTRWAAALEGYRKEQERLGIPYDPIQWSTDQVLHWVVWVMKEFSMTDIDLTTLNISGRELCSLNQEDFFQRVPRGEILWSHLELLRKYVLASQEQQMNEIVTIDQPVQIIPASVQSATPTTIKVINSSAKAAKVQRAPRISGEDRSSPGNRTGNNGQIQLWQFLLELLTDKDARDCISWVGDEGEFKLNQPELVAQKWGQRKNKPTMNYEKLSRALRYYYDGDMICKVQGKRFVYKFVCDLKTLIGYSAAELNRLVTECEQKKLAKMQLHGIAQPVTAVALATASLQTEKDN
In a few lines: as §1

Test [3] addresses T3, ERG (Homo sapiens, UniProt P11308 1-479).
T3 sequence: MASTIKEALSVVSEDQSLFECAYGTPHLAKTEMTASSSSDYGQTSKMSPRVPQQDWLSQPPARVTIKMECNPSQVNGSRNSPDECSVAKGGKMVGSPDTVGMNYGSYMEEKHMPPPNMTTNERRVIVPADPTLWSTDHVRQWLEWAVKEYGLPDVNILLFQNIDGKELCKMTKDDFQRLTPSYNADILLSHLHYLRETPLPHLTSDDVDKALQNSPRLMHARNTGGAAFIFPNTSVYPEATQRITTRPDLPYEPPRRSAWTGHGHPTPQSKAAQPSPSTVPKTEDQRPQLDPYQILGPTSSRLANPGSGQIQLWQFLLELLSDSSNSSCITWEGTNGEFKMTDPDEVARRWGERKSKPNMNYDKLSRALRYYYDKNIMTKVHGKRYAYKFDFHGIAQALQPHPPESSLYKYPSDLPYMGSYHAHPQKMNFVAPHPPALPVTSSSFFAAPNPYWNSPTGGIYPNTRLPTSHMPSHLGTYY
In a few lines: as §1

Test [4] concerns the target ELF1 (Homo sapiens, UniProt P32519 1-619). In a few lines:
as §1

For test [5], the target named is T4, EHF (Homo sapiens, UniProt Q9NZC4 1-300).
T4 sequence: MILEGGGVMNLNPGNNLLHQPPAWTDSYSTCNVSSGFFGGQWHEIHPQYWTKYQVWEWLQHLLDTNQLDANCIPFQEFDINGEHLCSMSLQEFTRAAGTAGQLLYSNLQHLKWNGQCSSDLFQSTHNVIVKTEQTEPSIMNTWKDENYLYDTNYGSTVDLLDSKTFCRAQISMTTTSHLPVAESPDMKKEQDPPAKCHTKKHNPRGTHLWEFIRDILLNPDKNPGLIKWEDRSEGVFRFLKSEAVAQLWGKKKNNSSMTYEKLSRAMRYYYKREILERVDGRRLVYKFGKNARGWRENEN
In a few lines:
as §1

The target in test [6] is SPIB (Homo sapiens, UniProt Q01892 1-262). In outline:
as §1

Test [7] has as its target T5, FEV (Homo sapiens, UniProt Q99581 1-238).
T5 sequence: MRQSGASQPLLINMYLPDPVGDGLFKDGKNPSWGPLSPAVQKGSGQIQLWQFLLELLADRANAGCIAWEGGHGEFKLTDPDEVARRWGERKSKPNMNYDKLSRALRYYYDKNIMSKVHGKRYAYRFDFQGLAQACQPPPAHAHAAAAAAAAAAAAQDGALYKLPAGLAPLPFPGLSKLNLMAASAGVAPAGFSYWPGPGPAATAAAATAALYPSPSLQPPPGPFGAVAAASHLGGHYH
In a few lines:
as §1

The target of test [8] is ETV5 (Homo sapiens, UniProt P41161 1-510). In outline: as §1
Sequence of ETV5 (P41161 whole entry): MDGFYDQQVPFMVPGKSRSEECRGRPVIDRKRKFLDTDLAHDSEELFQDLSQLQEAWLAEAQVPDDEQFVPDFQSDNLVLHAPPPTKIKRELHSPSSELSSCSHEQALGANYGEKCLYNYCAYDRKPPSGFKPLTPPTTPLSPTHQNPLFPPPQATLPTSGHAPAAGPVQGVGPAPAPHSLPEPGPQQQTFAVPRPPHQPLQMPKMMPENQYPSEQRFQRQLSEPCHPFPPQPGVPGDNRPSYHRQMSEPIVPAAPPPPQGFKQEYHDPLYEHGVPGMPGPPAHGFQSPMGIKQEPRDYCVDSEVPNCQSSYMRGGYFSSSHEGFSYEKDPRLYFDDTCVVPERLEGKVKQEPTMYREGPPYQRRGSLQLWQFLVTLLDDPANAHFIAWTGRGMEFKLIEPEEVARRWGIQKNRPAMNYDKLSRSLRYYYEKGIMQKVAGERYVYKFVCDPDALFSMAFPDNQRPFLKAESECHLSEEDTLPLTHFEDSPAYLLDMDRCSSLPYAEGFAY
For test [9], the target named is ELF4 (Homo sapiens, UniProt Q99607 1-663). In outline:
as §1

In test [10] the target is T6, ELK4 (Homo sapiens, UniProt P28324-2 1-405).
T6 sequence: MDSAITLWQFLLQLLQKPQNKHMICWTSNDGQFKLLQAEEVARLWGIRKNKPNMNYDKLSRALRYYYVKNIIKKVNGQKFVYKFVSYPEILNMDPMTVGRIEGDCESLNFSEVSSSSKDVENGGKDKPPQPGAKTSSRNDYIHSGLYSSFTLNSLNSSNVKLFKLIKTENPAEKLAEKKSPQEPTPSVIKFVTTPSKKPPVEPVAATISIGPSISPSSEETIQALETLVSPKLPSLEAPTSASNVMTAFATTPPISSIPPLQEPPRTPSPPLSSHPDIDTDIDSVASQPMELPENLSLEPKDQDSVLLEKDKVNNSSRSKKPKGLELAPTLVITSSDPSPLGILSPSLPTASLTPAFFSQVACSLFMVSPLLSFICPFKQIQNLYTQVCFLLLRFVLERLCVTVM
In outline: as §1

In test [11] the target is T7, ETV2 (Homo sapiens, UniProt O00321 1-342).
T7 sequence: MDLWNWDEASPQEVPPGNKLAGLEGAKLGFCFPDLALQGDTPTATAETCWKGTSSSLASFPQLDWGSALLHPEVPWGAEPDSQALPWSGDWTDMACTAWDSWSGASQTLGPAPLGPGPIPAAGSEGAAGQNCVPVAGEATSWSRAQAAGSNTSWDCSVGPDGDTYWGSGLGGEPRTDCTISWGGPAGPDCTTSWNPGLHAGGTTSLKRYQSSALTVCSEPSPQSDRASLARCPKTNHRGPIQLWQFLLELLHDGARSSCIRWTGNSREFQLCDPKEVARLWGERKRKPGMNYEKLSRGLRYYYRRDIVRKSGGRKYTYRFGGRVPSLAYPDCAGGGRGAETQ
In outline: as §1

Test [12] addresses ETV1 (Homo sapiens, UniProt P50549 1-477). In outline:
as §1

Test [13] has as its target T8, ERF (Homo sapiens, UniProt P50548 1-548).
T8 sequence: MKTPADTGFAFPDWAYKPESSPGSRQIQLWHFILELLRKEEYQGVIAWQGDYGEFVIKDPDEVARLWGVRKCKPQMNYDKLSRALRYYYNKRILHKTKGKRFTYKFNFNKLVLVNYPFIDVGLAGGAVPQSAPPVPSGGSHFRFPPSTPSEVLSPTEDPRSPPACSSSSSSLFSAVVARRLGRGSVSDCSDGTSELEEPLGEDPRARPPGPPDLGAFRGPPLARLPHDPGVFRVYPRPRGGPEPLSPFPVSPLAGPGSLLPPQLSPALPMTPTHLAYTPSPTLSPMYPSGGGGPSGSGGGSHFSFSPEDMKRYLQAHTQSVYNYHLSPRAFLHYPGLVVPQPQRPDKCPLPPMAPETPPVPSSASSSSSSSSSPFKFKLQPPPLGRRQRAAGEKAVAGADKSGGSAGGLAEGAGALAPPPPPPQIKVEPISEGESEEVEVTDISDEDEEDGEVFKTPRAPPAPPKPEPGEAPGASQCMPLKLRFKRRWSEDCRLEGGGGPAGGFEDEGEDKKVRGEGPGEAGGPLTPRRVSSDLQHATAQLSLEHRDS
In outline: as §1

The target of test [14] is T9, ETV3L (Homo sapiens, UniProt Q6ZN32 1-361).
T9 sequence: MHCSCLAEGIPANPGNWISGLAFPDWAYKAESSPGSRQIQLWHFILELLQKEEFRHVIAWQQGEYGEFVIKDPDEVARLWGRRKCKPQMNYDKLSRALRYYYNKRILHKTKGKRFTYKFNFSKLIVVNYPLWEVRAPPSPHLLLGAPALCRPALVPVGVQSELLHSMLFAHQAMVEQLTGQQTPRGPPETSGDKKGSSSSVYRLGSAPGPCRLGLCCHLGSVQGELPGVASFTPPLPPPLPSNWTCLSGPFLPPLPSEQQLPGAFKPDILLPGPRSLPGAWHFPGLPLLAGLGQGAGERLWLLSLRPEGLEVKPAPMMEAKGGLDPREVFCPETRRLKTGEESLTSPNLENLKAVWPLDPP
In a few lines: as §1

In test [15] the target is T10, ETS2 (Homo sapiens, UniProt P15036 1-469).
T10 sequence: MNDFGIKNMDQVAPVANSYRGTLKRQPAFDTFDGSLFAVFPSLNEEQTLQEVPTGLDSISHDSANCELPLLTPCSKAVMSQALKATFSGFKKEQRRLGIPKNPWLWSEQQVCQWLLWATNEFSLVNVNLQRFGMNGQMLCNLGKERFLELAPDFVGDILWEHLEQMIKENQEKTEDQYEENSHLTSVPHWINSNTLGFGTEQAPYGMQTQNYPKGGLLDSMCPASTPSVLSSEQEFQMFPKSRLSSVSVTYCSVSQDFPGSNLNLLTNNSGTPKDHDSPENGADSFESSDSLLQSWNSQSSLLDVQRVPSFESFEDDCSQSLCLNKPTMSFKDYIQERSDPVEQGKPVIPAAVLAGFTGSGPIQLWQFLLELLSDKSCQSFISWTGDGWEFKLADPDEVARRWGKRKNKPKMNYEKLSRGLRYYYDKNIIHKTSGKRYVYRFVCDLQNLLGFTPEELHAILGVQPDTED
In a few lines:
as §1

Test [16] has as its target T11, SPDEF (Homo sapiens, UniProt O95238 1-335).
T11 sequence: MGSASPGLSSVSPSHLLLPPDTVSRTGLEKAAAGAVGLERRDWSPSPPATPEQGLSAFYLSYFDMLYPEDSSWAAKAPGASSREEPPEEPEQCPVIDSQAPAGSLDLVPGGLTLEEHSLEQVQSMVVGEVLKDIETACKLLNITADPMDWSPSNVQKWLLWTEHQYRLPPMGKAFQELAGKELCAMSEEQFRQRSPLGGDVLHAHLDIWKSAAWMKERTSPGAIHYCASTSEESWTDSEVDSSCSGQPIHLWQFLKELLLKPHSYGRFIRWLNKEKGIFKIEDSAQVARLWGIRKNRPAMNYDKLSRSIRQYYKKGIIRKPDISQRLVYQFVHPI
In a few lines:
as §1

The target of test [17] is T12, ETV7 (Homo sapiens, UniProt Q9Y603 1-341).
T12 sequence: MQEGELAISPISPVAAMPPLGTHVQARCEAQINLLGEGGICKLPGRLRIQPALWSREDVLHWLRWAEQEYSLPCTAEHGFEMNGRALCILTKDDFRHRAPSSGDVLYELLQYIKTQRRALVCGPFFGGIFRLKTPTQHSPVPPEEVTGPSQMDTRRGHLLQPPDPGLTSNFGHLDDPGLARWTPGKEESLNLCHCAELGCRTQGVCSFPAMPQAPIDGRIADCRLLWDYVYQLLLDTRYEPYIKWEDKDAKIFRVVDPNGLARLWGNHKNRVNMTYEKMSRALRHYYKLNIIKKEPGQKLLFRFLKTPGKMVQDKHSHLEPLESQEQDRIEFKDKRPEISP
In outline:
as §1

Test [18] deals with T13, ETV3 (Homo sapiens, UniProt P41162-2 1-143).
T13 sequence: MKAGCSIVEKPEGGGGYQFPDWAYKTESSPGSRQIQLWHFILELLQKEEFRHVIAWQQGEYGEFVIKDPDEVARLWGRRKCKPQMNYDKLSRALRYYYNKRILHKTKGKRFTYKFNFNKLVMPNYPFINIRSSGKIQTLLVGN
In outline: as §1

Test [19] addresses ETV6 (Homo sapiens, UniProt P41212 1-452). In a few lines: as §1

Sequence of SPIB (Q01892 whole entry): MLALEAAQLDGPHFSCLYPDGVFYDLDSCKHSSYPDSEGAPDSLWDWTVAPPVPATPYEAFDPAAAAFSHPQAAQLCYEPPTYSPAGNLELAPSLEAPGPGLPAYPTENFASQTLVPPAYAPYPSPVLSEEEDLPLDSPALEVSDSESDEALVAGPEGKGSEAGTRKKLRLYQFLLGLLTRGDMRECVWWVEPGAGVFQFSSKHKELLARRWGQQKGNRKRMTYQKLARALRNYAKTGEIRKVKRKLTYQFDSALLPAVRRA
Sequence of ETV6 (P41212 whole entry): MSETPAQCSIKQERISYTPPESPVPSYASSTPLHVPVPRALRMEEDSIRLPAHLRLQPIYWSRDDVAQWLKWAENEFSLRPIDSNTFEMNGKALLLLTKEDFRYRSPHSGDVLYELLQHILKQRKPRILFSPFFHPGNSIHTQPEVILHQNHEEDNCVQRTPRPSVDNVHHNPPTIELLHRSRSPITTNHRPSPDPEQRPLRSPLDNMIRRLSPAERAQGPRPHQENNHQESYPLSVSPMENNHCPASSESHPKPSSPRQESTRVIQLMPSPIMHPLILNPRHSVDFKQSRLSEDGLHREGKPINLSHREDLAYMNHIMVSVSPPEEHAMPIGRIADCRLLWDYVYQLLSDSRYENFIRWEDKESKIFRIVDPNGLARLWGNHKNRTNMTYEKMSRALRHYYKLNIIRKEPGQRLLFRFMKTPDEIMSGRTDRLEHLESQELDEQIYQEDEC
Sequence of ETV1 (P50549 whole entry): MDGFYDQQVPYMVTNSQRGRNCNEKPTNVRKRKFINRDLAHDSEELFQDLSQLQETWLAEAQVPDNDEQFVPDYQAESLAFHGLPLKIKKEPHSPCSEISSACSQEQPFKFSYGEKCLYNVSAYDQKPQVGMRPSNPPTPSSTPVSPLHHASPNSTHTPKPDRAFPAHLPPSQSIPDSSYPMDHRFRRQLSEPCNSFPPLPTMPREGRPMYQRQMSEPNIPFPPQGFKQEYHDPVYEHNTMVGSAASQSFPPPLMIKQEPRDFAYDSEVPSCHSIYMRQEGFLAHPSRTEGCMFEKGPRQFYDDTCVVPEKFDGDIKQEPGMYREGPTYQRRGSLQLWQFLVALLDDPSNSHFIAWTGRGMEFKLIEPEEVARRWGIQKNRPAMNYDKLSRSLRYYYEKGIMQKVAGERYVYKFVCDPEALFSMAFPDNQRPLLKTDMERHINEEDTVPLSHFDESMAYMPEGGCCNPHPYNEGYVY
Sequence of ELF1 (P32519 whole entry): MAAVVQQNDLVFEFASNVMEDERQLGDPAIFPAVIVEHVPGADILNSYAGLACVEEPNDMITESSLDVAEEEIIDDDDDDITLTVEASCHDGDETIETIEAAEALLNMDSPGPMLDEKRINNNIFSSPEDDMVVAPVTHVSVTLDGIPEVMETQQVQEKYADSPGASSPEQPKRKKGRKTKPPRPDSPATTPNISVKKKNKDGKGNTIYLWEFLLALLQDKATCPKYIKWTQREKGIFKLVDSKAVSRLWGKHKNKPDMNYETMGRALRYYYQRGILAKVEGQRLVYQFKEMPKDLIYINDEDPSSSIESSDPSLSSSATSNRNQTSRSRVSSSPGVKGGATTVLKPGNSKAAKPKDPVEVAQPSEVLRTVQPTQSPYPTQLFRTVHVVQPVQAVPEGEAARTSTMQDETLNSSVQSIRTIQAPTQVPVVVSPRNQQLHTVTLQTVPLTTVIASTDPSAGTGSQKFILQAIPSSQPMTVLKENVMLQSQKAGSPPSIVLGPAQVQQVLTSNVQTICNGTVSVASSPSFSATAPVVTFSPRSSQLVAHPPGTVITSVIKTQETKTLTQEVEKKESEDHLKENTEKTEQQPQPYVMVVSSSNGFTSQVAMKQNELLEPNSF
Sequence of ELF4 (Q99607 whole entry): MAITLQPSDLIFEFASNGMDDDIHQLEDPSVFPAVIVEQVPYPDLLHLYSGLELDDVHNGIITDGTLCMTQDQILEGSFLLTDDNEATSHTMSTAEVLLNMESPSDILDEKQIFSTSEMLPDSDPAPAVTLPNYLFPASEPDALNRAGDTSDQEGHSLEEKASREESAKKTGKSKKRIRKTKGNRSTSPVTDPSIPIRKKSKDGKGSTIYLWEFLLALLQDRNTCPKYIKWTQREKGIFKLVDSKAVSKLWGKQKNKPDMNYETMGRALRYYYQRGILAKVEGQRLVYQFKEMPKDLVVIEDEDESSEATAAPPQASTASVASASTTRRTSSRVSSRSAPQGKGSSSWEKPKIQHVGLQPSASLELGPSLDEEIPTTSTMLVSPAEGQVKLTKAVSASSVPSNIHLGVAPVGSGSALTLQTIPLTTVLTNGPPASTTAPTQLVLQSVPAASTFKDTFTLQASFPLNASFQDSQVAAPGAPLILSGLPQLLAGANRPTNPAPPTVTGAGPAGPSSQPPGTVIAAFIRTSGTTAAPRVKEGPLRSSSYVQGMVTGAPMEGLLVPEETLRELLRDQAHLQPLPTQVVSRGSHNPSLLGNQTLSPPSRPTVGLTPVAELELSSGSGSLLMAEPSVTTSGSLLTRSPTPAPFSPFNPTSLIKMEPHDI

ATGCCA: the binding signal in [1] is 1.06 fold enrichment (6-mer frequency, TF over GST control); in [2] it was 1.02 fold enrichment (6-mer frequency, TF over GST control); in [3], 1.04 fold enrichment (6-mer frequency, TF over GST control); in test [4], 1.07 fold enrichment (6-mer frequency, TF over GST control); in test [5] it was 1.05 fold enrichment (6-mer frequency, TF over GST control); in test [6], 1.03 fold enrichment (6-mer frequency, TF over GST control). The binding signal in test [7] is 1.04 fold enrichment (6-mer frequency, TF over GST control); in test [8], 1.05 fold enrichment (6-mer frequency, TF over GST control); in test [9], 1.09 fold enrichment (6-mer frequency, TF over GST control); in [10], 1.02 fold enrichment (6-mer frequency, TF over GST control); in test [11] it was 1.06 fold enrichment (6-mer frequency, TF over GST control); in [12] it was 1.02 fold enrichment (6-mer frequency, TF over GST control). In addition, the binding signal in test [13] was 1 fold enrichment (6-mer frequency, TF over GST control); in [14], 1.02 fold enrichment (6-mer frequency, TF over GST control); in test [15] it was 1.03 fold enrichment (6-mer frequency, TF over GST control); in test [16], 1.04 fold enrichment (6-mer frequency, TF over GST control); in [17], 1.08 fold enrichment (6-mer frequency, TF over GST control); in test [18] it was 1.13 fold enrichment (6-mer frequency, TF over GST control). Further, the binding signal in test [19] is 1.05 fold enrichment (6-mer frequency, TF over GST control).
